Assay [1] in a line: qHTS assay for small molecule agonists of retinoid X receptor alpha signaling (AID 588544).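 For activation: 0% = DMSO basal wells and 100% = reference agonist.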 The conditions noted are these: HEK293T RXRa-UAS-bla, beta-lactamase reporter, 18 h; 530 nm emission. (In general: qHTS replaces the single test concentration by a dilution series.)
Assay [2] concerns the target Retinoic acid receptor RXR-alpha (Homo sapiens) (UniProt P19793). The description is as above. Conditions: HEK293T RXRa-UAS-bla, beta-lactamase reporter, 18 h; series mostly up to 76.7 µM.
For assay [3], the target named is Thyroid hormone receptor beta (Homo sapiens) (UniProt P10828). Kind of assay: qHTS assay for small molecule agonists of thyroid hormone receptor beta signaling (AID 588545). Conditions: TR-UAS-bla GripTite HEK 293, beta-lactamase ratio, agonist mode, 18 h, percent of T3 response, DMSO as zero; series mostly up to 76.7 µM. In outline: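 Agonist activity was read as beta-lactamase CCF4 fluorescence (405 ex, 460/530 em), scaled between DMSO (0%) and 10 nM T3 (100%), then Hill-fitted for EC50 and efficacy. HEK 293 TR-UAS-bla cells in 2% charcoal/dextran FBS medium were exposed 18 h at 37 C.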

Assay [4] in a line: qHTS assay for small molecule antagonists of retinoid X receptor alpha signaling (AID 588546; active = well fitted inhibition curve with a large enough effect in the signal ratio, with a control signal flat, not every such curve was filed as active; the % refers to the signal ratio;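 note: cells stimulated with 9-cis-retinoic acid as agonist; % is set by controls: 0 for no effect and ±100 for the full control effect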). The conditions noted are these: HEK293T RXRa-UAS-bla, beta-lactamase ratio, antagonist mode; measured here: W530 green channel, cytotoxicity proxy. In outline:
(§1)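 Beta-lactamase reporter inhibition, read as CCF4 fluorescence ratio (ex 405, em 460/530 nm) after 2 h at RT. HEK293T UAS-bla cells, 2500/well, were stimulated with 9-cis-RA at 500 or 100 nM final alongside test compound for 18 h at 37 C.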

The target of assay [5] is Retinoic acid receptor RXR-alpha (Homo sapiens) (UniProt P19793). The description is as above. Conditions: HEK293T RXRa-UAS-bla, beta-lactamase ratio, antagonist mode. An outline of the steps: as §1
For assay [6], the target named is Voltage-gated inwardly rectifying potassium channel KCNH2 (Homo sapiens) (UniProt Q12809). Kind of assay: qHTS Assay for Small Molecule Inhibitors of the Human hERG Channel Activity (AID 588834; active = well fitted curve in the direction sought with a large enough effect; an effect the other way counts as inactive or inconclusive;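 note: top concentration of the series differs between compounds; % is set by controls: 0 for no effect and ±100 for the full control effect; lower thallium flux fluorescence means stronger hERG block; nearly all actives have a fitted effect of over 50% in size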). The conditions noted are these: U2OS BacMam hERG, FluxOR thallium flux fluorescence; series mostly up to 92.2 µM. In outline:
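Thallium-flux (FluxOR) read-out on FDSS: fluorescence read 10 s before and 2 min after stimulation buffer. hERG-BacMam-transduced U2OS cells, compound exposure about 10 min. AC50 by standard Hill equation.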

Assay [7] in a line: qHTS assay for small molecule agonists of the antioxidant response element (ARE) signaling pathway (AID 651741; active = well fitted activation curve with a large enough effect in the signal ratio; the % refers to the signal ratio; note: % of control where 0% means no effect). The conditions noted are these: HepG2 ARE-bla reporter, beta-lactamase FRET ratio, 16 h; series mostly up to 96 µM. In outline: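 HepG2 ARE-bla reporter cells, 2,000/well; 5 h settle at 37 C/5% CO2; compound pin transfer (23 nL, DMSO); 16 h at 37 C; LiveBLAzer B/G FRET substrate, 2 h RT; fluorescence intensity read.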

The nature of assay [8]: qHTS assay for small molecule activators of the p53 signaling pathway (AID 651743; active = well fitted activation curve with a large enough effect in the signal ratio, not every such curve was filed as active; the % refers to the signal ratio; note: % of control where 0% means no effect). Conditions: HCT-116 p53RE-bla, beta-lactamase FRET ratio, 16 h; stronger effect = higher value. In outline: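 Reporter: beta-lactamase driven by p53 response elements, stably integrated in HCT-116 cells. Cells seeded at 4,000/well, 5 h preincubation, compound (DMSO) 16 h at 37 C; B/G FRET substrate 2 h RT; fluorescence intensity read.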

Assay [9] in a line: qHTS assay for small molecule activators of the nuclear factor-kappa B (NF-kB) signaling pathway (AID 651749; active = well fitted activation curve with a large enough effect in the signal ratio; the % refers to the signal ratio; note: % of control where 0% means no effect). The conditions noted are these: NF-kB-bla ME-180 cells, beta-lactamase FRET ratio, 16 h; stronger effect = higher value. An outline of the steps:
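NF-kB-bla ME-180 cells, 2,000/well; 23 nL compound or DMSO pinned; 16 hr, 37C/5% CO2; beta-lactamase FRET read-out.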

Assay [10] is described as follows: qHTS assay for small molecule disruptors of the mitochondrial membrane potential - 1 hr assay (AID 651754). Note: % is set by controls: 0 for no effect and ±100 for the full control effect; nearly all actives have a fitted effect of over 35% in size. The conditions noted are these: series mostly up to 92.2 µM. An outline of the steps: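 In this qHTS format, a 1 hr compound treatment of HepG2 cells precedes Mito-MPS staining, and membrane potential is judged from aggregate (red) against monomer (green) fluorescence intensity.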

Assay [11] is described as follows: qHTS assay for small molecule disruptors of the mitochondrial membrane potential - 5 hr assay (AID 651755). Note: % is set by controls: 0 for no effect and ±100 for the full control effect; nearly all actives have a fitted effect of over 40% in size. Conditions: JC-1-type ratio dye; series mostly up to 92.2 µM. An outline of the steps: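 Read-out: ratiometric Mito-MPS fluorescence, green monomer (ex 490/em 535) vs red mitochondrial aggregate (ex 540/em 590). HepG2 cells treated 5 hr at 37C before 30 min dye loading.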

Assay [12] has as its target Tumor necrosis factor (Homo sapiens) (UniProt P01375). Kind of assay: qHTS assay to identify small molecules that stimulate Tumor Necrosis Factor-alpha (TNF-alpha) secretion (AID 651757; active = well fitted curve in the direction sought with a large enough effect in the signal ratio; the % refers to the signal ratio; note: 0% is about no effect). The conditions noted are these: Human cells, HTRF 665/615 ratio; series mostly up to 92.2 µM. An outline of the steps:
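Using 3000 THP-1 cells per well, compounds and controls were applied for 17 hrs at 37 C. Detection followed with two labeled anti-TNF-alpha antibodies (cryptate donor, XL665 acceptor) for 3 hr at room temperature, measured by TR-FRET.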

The nature of assay [13]: qHTS assay to identify small molecules that stimulate interleukin-8 (IL-8) secretion (AID 651758; active = well fitted activation curve with a large enough effect in the signal ratio; the % refers to the signal ratio; note: 0% is about no effect). The conditions noted are these: HTRF ratio (665/615); series mostly up to 92.2 µM. An outline of the steps:
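Compounds are added to THP-1 cells (2000 per well) and left 16 hrs at 37 C. A labeled anti-IL-8 antibody pair is then added, and IL-8 secretion is measured by time-resolved FRET after 1-3 hrs at room temperature.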

Assay [14] is described as follows: qHTS assay for environmental chemicals that activate the Aryl hydrocarbon Receptor (AhR) signaling pathway (AID 651777; active = well fitted curve in the direction sought with a large enough effect; an effect the other way counts as inactive or inconclusive; note: % of control where 0% means no effect; nearly all actives have a fitted effect of over 15% in size). Conditions: 1A2-DRE human hepatoma cells, luciferase, 24 h; activation: stronger effect = higher value. An outline of the steps:
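Following a 24 hr incubation with test chemicals at 37 C and 5% CO2, 1A2-DRE human hepatoma cells received One-Glo reagent; after 30 min at room temperature, luciferase output reflected CYP1A2 induction via AhR.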

Assay [15] addresses Peroxisome proliferator-activated receptor alpha (Homo sapiens) (UniProt Q07869). Kind of assay: qHTS assay for small molecule agonists of the peroxisome proliferator-activated receptor alpha (PPARalpha) signaling pathway (AID 651778; active = well fitted curve in the direction sought with a large enough effect; an effect the other way counts as inactive or inconclusive; note: % of control where 0% means no effect). Conditions: PathHunter PPARalpha complementation, chemiluminescence, 6 h; stronger effect = higher value. In outline: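 Enzyme-fragment complementation assay in which ligand-bound PPARalpha translocates and forms an active enzyme that generates chemiluminescence. Cells were plated overnight, exposed to compound for 6 hr at 37 C, and then given detection reagent for 60 min at room temperature.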

Assay [16] concerns the target Nuclear receptor ROR-gamma (Homo sapiens) (UniProt P51449). The assay can be described thus: qHTS assay for small molecule antagonists of the retinoid-related orphan receptor gamma (ROR-gamma) signaling pathway (AID 651802; active = well fitted curve in the direction sought with a large enough effect; an effect the other way counts as inactive or inconclusive;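 note: luciferase reporter luminescence driven by ROR response element; % is set by controls: 0 for no effect and ±100 for the full control effect; nearly all actives have a fitted effect of over 60% in size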). Conditions: ROR-gamma antagonist cell reporter assay; series mostly up to 92.2 µM. An outline of the steps: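 Doxycycline-induced reporter activity in engineered CHO cells (TET-inducible ROR, RORE-LUC) was measured by luminescence after 16hr compound exposure at 37C.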

Assay [17] can be described thus: qHTS assay for small molecule agonists of the antioxidant response element (ARE) signaling pathway measured by Nrf2-dependant transcriptional activity (AID 720636; active = well fitted curve in the direction sought with a large enough effect in the repeat runs; an effect the other way counts as inactive or inconclusive; note: % of control where 0% means no effect). The conditions noted are these: ARE-luc HepG2, Nrf2 luciferase reporter, 16 h; series mostly up to 92.4 µM. An outline of the steps: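 ONE-Glo luminescence, read 30 min after reagent addition at room temperature, reflected ARE reporter activity in HepG2 cells that had been incubated with compound for 16 hr at 37 C in 1% dialyzed FBS.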

Assay [18] can be described thus: qHTS assay for small molecule antagonists of the retinoid-related orphan receptor gamma (ROR-gamma) signaling pathway - cell viability counter screen (AID 720652; active = well fitted curve in the direction sought with a large enough effect in the repeat runs; an effect the other way counts as inactive or inconclusive;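 note: compound exposure lasted 16 hr before ATP read; % is set by controls: 0 for no effect and ±100 for the full control effect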). The conditions noted are these: RORgamma reporter cell line viability counter screen; series mostly up to 92.2 µM. An outline of the steps: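 ATP-based viability readout in the ROR-gamma reporter CHO cells after 16 hr compound exposure under doxycycline induction.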

A short description of assay [19]: qHTS assay for small molecule agonists of the antioxidant response element (ARE) signaling pathway measured by Nrf2-dependant transcriptional activity - cell viability counter screen (AID 720653; active = well fitted curve in the direction sought with a large enough effect in the repeat runs; an effect the other way counts as inactive or inconclusive; note: % is set by controls: 0 for no effect and ±100 for the full control effect). Conditions: ARE-bla HepG2 viability, CellTiter-Glo ATP luminescence, 16 h; stronger effect = lower value. An outline of the steps:
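ARE-bla HepG2 cells treated with compounds for 16 h at 37C; this counter screen measures viability as intracellular ATP by CellTiter-Glo luminescence after 30 min at room temperature.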

For assay [20], the target named is Thyroid hormone receptor beta (Homo sapiens) (UniProt P10828). Kind of assay: qHTS assay for small molecule antagonists of thyroid hormone receptor beta signaling (AID 588547; active = well fitted inhibition curve with a large enough effect in the signal ratio, with a control signal flat, not every such curve was filed as active; the % refers to the signal ratio;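 note: cells stimulated with 0.4 nM T3 agonist during compound exposure; % is set by controls: 0 for no effect and ±100 for the full control effect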). Conditions: TR-UAS-bla HEK293, beta-lactamase ratio, antagonist mode, 18 h. An outline of the steps: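 TR-UAS-bla GripTite HEK293 cells in 2% charcoal/dextran FBS medium; compounds 0.59 nM to 92 uM with T3 at 0.4nM final, 18 h at 37 C. Beta-lactamase read by CCF4 fluorescence (460/530 nm); Hill fits gave IC50 and efficacy.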

Structures are written as SMILES. Results filed as inconclusive are left out. Activity calls are given as the source filed them. Unless noted, calls come from the whole dose curve.

Sequence of Nuclear receptor ROR-gamma (Homo sapiens) (P51449 whole entry, looked up): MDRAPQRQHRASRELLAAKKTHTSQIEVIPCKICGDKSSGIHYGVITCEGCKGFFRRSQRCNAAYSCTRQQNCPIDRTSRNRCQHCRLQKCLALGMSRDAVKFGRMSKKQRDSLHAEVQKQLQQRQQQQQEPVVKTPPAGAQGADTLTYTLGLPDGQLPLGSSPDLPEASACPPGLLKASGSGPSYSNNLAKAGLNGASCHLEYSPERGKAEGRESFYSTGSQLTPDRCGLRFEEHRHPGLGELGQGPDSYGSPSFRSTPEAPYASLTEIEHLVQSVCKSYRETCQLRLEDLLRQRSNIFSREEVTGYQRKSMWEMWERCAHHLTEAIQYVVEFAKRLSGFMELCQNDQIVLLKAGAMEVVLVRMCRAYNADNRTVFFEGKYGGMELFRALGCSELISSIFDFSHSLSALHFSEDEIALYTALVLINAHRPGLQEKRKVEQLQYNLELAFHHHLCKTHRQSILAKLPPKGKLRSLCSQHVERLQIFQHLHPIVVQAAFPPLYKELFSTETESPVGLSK
Sequence of Retinoic acid receptor RXR-alpha (Homo sapiens) (P19793 whole entry, looked up): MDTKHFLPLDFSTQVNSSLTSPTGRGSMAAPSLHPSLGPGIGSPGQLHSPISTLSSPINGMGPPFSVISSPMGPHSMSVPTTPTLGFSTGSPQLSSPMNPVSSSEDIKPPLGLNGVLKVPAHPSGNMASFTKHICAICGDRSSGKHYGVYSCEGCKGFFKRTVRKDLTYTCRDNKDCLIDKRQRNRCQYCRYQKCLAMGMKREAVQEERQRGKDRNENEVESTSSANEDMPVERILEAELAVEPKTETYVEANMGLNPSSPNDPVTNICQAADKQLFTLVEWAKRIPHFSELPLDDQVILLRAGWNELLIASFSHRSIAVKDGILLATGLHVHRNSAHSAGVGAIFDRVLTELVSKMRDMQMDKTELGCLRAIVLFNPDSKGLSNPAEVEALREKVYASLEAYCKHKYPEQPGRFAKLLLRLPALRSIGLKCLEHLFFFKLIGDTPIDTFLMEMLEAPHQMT
Sequence of Thyroid hormone receptor beta (Homo sapiens) (P10828 whole entry, looked up): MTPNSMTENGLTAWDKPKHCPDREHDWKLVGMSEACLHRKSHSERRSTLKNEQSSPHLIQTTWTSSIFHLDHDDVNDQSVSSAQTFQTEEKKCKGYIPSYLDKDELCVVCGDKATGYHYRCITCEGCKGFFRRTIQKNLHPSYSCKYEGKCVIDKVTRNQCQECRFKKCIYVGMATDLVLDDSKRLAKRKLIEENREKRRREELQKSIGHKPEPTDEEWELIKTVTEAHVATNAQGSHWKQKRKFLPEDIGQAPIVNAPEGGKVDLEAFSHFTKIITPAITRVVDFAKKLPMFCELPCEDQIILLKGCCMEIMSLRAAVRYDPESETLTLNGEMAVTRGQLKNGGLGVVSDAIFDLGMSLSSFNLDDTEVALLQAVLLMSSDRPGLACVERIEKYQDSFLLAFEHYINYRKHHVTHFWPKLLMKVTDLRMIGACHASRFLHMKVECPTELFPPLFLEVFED
Sequence of Tumor necrosis factor (Homo sapiens) (P01375 whole entry, looked up): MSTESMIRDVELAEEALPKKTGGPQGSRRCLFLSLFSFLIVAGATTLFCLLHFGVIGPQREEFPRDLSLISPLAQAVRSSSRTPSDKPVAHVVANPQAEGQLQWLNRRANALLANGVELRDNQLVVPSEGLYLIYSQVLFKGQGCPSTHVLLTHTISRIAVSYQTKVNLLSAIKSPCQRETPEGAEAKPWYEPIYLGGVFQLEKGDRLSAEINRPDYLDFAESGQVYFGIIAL
Sequence of Peroxisome proliferator-activated receptor alpha (Homo sapiens) (Q07869 whole entry, looked up, the tested form may be a part): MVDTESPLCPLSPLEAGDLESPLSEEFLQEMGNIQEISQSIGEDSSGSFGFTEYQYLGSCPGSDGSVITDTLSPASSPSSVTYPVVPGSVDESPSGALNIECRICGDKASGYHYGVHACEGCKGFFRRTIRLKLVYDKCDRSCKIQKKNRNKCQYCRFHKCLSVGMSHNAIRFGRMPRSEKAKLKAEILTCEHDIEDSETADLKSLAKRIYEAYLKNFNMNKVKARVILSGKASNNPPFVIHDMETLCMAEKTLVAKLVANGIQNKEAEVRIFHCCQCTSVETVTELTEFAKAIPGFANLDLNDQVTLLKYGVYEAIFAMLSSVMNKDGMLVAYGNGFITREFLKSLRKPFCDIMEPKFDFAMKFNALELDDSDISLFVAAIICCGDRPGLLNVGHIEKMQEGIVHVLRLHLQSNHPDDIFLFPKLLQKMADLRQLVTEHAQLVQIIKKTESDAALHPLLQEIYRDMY
Sequence of Voltage-gated inwardly rectifying potassium channel KCNH2 (Homo sapiens) (Q12809 whole entry, looked up): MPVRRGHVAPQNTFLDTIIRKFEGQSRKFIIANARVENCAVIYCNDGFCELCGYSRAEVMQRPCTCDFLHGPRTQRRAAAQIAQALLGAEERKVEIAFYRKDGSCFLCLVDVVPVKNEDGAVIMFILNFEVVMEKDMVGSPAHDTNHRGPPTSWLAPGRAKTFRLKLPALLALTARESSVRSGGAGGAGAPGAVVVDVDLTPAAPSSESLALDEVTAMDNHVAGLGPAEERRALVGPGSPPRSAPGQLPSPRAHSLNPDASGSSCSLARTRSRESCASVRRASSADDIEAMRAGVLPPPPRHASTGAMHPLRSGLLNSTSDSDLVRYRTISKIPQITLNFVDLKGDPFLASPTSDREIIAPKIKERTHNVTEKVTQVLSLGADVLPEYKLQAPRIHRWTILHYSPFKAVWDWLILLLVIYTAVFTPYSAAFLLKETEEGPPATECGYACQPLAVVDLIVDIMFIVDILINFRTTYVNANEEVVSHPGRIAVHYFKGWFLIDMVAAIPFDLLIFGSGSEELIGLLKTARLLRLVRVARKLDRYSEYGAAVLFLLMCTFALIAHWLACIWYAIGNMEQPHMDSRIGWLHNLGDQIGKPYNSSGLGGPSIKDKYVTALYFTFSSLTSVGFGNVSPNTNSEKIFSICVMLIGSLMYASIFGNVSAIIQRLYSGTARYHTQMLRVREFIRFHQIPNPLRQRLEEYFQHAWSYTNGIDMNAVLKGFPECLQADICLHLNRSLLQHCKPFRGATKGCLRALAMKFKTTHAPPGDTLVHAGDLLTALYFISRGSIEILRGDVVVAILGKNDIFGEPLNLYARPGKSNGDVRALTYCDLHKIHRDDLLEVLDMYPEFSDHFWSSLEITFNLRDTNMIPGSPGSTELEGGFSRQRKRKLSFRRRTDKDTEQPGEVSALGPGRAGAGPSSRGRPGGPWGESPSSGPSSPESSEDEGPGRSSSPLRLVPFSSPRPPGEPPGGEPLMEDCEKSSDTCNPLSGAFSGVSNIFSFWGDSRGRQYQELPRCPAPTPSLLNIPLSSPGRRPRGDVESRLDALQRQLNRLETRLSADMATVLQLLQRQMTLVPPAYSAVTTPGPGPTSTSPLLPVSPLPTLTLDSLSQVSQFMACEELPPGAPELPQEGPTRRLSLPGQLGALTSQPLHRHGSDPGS

`c1ccsc1`: the max response in [1] is -5.29%; in assay [4], -0.2%; in assay [5], -6.87% (inactive); in [15] it was -6.32% (inactive); in assay [19], 9% (inactive). Further, the result in [2], in [3] and in [17] was inactive. Also, the Potency entry in [6], in assay [7], in assay [10], in assay [11], in assay [12] and in [13] was “inactive” in each case. Besides, the Potency entry in assay [16] and in [18] was “inactive” in each case. Also, the activation was 1.47% (inactive) in assay [8], 0.633% (inactive) in [9] and -0.706% (inactive) in assay [14].

In the case of `CC(=O)CC(C)C`, the max response is -6.71% in assay [1]; -1.65% in [4]; 12.3% (inactive) in [5]; -2.67% (inactive) in assay [15]; 4.78% (inactive) in assay [19]. Also, the result in [2], in assay [3] and in [17] was inactive. The activity change % (negative = inhibition) in [20] is -3.32% (inactive). In addition, the Potency result in assay [7], in [10], in [11], in assay [12], in assay [16] and in assay [18] was “inactive” each time. Besides, the activation is -2.45% (inactive) in [8], 0.24% (inactive) in [9] and -0.041% (inactive) in [14].

Turning to `C=C(C)C(=O)OCCCCCCCCCC`, the max response in assay [1] is -10.3%; in [4] it was -7.57%; in assay [5], -3.36% (inactive); in [15], -0.186% (inactive); in assay [19] it was -0.733% (inactive). The outcome in assay [2], in assay [3] and in [17] was inactive. For the same compound, the activity change % (negative = inhibition) in assay [20] was 12.3% (inactive). Besides, the Potency entry in assay [10], in [12], in [13], in assay [16] and in [18] was “inactive” each time. In addition, the activation in assay [14] was -0.81% (inactive).

For `N#Cc1ccccc1`, the max response in assay [1] is -9.04%; in assay [4] it was 0.37%; in [5], 1.5% (inactive); in assay [15], -0.81% (inactive); in assay [19] it was 0.163% (inactive). Also, the outcome in assay [2], in assay [3] and in [17] was inactive. The Potency result in assay [6], in assay [7], in [10], in [12], in assay [16] and in [18] was “inactive” throughout. Further, the activation in [8] is -1.56% (inactive); in [9], 0.786% (inactive).

In the case of `BrC(Br)C(Br)Br`, the max response is -10.8% in [1]; -6.63% in assay [4]; -0.43% (inactive) in assay [5]; 6.41% (inactive) in [15]; 0.416% (inactive) in assay [19]. For the same compound, the result in assay [2], in assay [3] and in [17] was inactive. The activity change % (negative = inhibition) in [20] was 0.66% (inactive). Further, the activation was -2.69% (inactive) in [8], 2.53% (inactive) in [9] and -0.0804% (inactive) in assay [14]. The Potency entry in assay [10], in [11], in assay [12], in assay [16] and in [18] was “inactive” in each case.

For `CCCCC(CC)CNCC(CC)CCCC` (stereo unspecified), the max response was 2.31% in assay [1]; 0.349% in [4]; 10% (inactive) in assay [5]; -0.499% (inactive) in [15]; 3.58% (inactive) in [19]. For the same compound, the compound was called inactive in [2], in [3] and in assay [17]. The Potency result in assay [7], in assay [10], in [11], in assay [12] and in assay [16] was “inactive” throughout. Moreover, the activation in assay [9] was -0.684% (inactive).

As to `CCCCCCCCC/C=C/CC1CC(=O)OC1=O` (stereo unspecified), the max response in assay [1] is -0.831%; in assay [4], 1.93%; in assay [5], 19.9% (inactive); in assay [15], 0.153% (inactive). In addition, the compound was called inactive in assay [2], in assay [3] and in [17]. The Potency result in [6], in assay [10], in assay [11], in assay [12], in [13] and in assay [18] was “inactive” throughout. Also, the activation was -0.282% (inactive) in assay [9] and 0.696% (inactive) in assay [14].

On to `O=[N+]([O-])c1c(Cl)cc(Cl)cc1Cl`, for which the max response in [1] was -6.72%; in assay [4], -2.99%; in assay [5], 8.69% (inactive); in [15], 0.895% (inactive); in assay [19], -2.01% (inactive). In addition, the call in [2], in [3] and in [17] was inactive. The Potency result in [6], in assay [10], in assay [11], in [12], in [16] and in assay [18] was “inactive” throughout. The activation in [8] is 1.35% (inactive); in assay [9] it was -0.147% (inactive); in assay [14], 0.0842% (inactive).

These data come from PubChem BioAssay (NCATS).
